Out of some 310,000 compounds screened, about 2,200 (0.71%) showed an effect of 50% or more. Effects have a minus sign here. The sample as a whole holds a higher share of strong results than the screen did.

The target of this assay is human ether-à-go-go-related gene (hERG) potassium channel (human, UniProt Q12809). Put plainly: primary screen, population patch clamp on CHO cells stably expressing hERG; higher = less effect of the substance.
Chain of human ether-à-go-go-related gene (hERG) potassium channel (Q12809 whole entry, looked up): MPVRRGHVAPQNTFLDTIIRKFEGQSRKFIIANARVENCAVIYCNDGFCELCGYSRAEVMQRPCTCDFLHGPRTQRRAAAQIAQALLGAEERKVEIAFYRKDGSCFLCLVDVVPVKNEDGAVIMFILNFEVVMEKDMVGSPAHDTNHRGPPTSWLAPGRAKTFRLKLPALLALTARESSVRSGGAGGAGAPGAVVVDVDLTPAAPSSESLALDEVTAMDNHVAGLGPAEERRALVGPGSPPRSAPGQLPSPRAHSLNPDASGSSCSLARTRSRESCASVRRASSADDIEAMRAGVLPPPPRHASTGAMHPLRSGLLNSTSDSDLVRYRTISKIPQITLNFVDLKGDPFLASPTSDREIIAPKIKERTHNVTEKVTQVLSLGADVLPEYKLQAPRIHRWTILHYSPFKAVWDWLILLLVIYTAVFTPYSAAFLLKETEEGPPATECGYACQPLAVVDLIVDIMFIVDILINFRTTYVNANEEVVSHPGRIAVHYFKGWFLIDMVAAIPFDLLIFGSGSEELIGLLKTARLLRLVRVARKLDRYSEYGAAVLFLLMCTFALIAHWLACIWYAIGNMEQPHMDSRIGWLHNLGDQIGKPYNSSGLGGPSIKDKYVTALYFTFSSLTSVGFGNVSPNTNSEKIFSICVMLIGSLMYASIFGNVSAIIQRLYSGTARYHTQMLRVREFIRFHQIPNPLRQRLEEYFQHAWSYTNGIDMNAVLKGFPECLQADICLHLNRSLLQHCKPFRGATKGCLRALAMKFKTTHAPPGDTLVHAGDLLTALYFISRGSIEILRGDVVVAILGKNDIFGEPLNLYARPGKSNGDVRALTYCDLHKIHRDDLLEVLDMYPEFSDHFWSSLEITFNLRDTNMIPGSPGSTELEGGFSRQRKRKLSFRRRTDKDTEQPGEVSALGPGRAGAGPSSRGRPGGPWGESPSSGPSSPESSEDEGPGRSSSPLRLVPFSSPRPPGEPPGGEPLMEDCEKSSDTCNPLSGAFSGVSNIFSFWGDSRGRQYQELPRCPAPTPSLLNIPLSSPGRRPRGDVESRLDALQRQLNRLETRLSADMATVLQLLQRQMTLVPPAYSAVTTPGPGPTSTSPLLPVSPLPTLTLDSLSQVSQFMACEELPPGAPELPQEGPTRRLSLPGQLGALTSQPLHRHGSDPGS
Consider `Cc1nnsc1C(=O)NNC(=O)c1cccc2ccccc12`, for which the “hERG current change (%, negative = inhibition) at 1uM” value was found to be 9.5%.
As to `CCCCc1ccc(-c2nc(NC(=O)C3C4CCC(O4)C3C(=O)O)sc2C)cc1` (stereo not drawn), the “hERG current change (%, negative = inhibition) at 1uM” value stood at 11.9%.
Consider `CC(=O)c1ccc(N2CCN(C(=O)C3CCCN3S(=O)(=O)c3cccc4nsnc34)CC2)cc1` (stereo not drawn), for which the “hERG current change (%, negative = inhibition) at 1uM” value is 14.6%.
Regarding `Cl.Cn1c2c(c3ccccc31)CCN1CCC[C@]21c1ccccc1`, the “hERG current change (%, negative = inhibition) at 1uM” value is reported as 12.1%.
As for `CC(C(=O)O)N1CCCCC1.Cl` (stereo not drawn), the “hERG current change (%, negative = inhibition) at 1uM” value came to -4.62%.
Take `COc1cccc(N2CC(C(=O)N3CCC4(CC3)CC(=O)c3ccccc3O4)CC2=O)c1` (stereo not drawn): the “hERG current change (%, negative = inhibition) at 1uM” value is given as 3.79%.
`COC(=O)c1sccc1-n1cccc1C(=O)C(=O)N1CCOCC1`: the “hERG current change (%, negative = inhibition) at 1uM” value is reported as -87.6%.
On to `CCOc1ccc(-n2c(SCC(=O)Nc3nccs3)nnc2-c2ccoc2C)cc1`, for which the “hERG current change (%, negative = inhibition) at 1uM” value was -35.1%.
`Cc1ccc(NCc2nnc(SCc3ccc(C#N)cc3)n2Cc2ccco2)c(C)c1`: the “hERG current change (%, negative = inhibition) at 1uM” value is on record as -54.9%.
To `CCOCCCN(C)C1CCN(C(=O)c2oc3ccccc3c2NC(=O)c2cccc([N+](=O)[O-])c2)CC1` belongs -86%.
`CCOC(=O)c1c(NC(=O)Nc2ccc(C)cc2)sc2c1CCN(C)C2`: the “hERG current change (%, negative = inhibition) at 1uM” value is given as 9.62%.
On to `O=C(Nc1cccc2ccccc12)/C(=C\c1cccc([N+](=O)[O-])c1)NC(=O)c1cccs1`, for which the “hERG current change (%, negative = inhibition) at 1uM” value was -67.7%.
For the compound `Cc1ccc(CN2C(=O)C3CCCN3c3ncccc32)cc1` (stereo not drawn), the “hERG current change (%, negative = inhibition) at 1uM” value stood at 12.7%.
As to `Cc1ccc(C(=O)N/C(=C/c2ccc(-c3cccc([N+](=O)[O-])c3)o2)C(=O)NC(C)(C)C)cc1`, the “hERG current change (%, negative = inhibition) at 1uM” value is -0.682%.
Regarding `NC(=O)c1oc2ccccc2c1NC(=O)c1ccc(F)cc1`, the “hERG current change (%, negative = inhibition) at 1uM” value is on record as 11.1%.
As for `O=C(NCc1ccccc1)c1ccc(NC(=O)c2ccco2)cc1`, the “hERG current change (%, negative = inhibition) at 1uM” value is listed as 5.4%.
With `CCOC(=O)c1oc2ccccc2c1NC(=O)COc1ccc(F)cc1`, the “hERG current change (%, negative = inhibition) at 1uM” value was 12.4%.
As to `CCC(Sc1nc(N)c(NC(=O)c2ccc(OC)c(OC)c2)c(=O)[nH]1)C(=O)OC` (stereo not drawn), the “hERG current change (%, negative = inhibition) at 1uM” value is -5.41%.
Consider `CCN1CCc2c(C#N)c(N3CCCCC3)nc(N3CCOCC3)c2C1`, for which the “hERG current change (%, negative = inhibition) at 1uM” value is given as 12.1%.
On to `O=C1CCN(Cc2ccccc2)CCN1[C@H](COc1ccccc1)c1ccccc1`, for which the “hERG current change (%, negative = inhibition) at 1uM” value is 2.66%.
Consider `N#Cc1ccc(C2=CC(=O)C[C@H](c3ccc(Cl)cc3)C2)cc1`, for which the “hERG current change (%, negative = inhibition) at 1uM” value is -51.9%.
With `Cc1c(O)ccc(C(=O)CN2CCN(c3ccccc3)CC2)c1O`, the “hERG current change (%, negative = inhibition) at 1uM” value amounted to 13.2%.
Regarding `Cl.OCCN1C2=NCCCN2c2ccccc21`, the “hERG current change (%, negative = inhibition) at 1uM” value is 10.3%.
With `CCOC(=O)c1[nH]c2ccc(OCC)cc2c1NC(=O)CN1CCN(c2ccccc2)CC1`, the “hERG current change (%, negative = inhibition) at 1uM” value is 15.9%.
Take `COc1cc(/C=N/Nc2nc3ccccc3[nH]2)cc(Br)c1OCC(=O)N(C)C`: the “hERG current change (%, negative = inhibition) at 1uM” value is reported as 0.153%.
Take `CCOC(=S)SCC(=O)Nc1nc(-c2ccccc2)cs1`: the “hERG current change (%, negative = inhibition) at 1uM” value is recorded as 29.9%.
In the case of `CNC(=O)c1ccccc1NC(=O)C1CC(=O)N(c2ccc(OC)cc2)C1` (stereo not drawn), the “hERG current change (%, negative = inhibition) at 1uM” value was determined as 9.77%.
For `OCCC1CN(Cc2nc(-c3ccccc3)cs2)CCN1CCc1ccccc1` (stereo not drawn) the value was -42.8%; for `CCCCCn1c(SC(C)C(C)=O)nc2c1c(=O)[nH]c(=O)n2C` (stereo not drawn), -91.2%; for `COc1ccc(C(=O)N2CCC(C(=O)Nc3ccc(OC)c(OC)c3)CC2)cc1`, 10.7%.
For `CCOc1ccc(C(=O)Nc2c(C(=O)N3CCC(N4CCCCC4)CC3)oc3ccccc23)cc1` the value was -82%.
In the case of `C=CCn1c(SCC(=O)Nc2ccc3c(c2)CCC3)nnc1-c1cccs1`, the “hERG current change (%, negative = inhibition) at 1uM” value is -83.5%.
Turning to `OCCC1CN(Cc2cccn2-c2nccs2)CCN1C1CCCCC1` (stereo not drawn), the “hERG current change (%, negative = inhibition) at 1uM” value is reported as -4.43%.
For the compound `CC(Oc1ccc(Cl)cc1Cl)C(=O)OCC(=O)c1c(N)n(C)c(=O)n(C)c1=O` (stereo not drawn), the “hERG current change (%, negative = inhibition) at 1uM” value is -57.5%.
For `Cc1ccc(S(=O)(=O)Nc2ccc(-c3ccc4nncn4n3)cc2)cc1`, the “hERG current change (%, negative = inhibition) at 1uM” value stood at 24.9%.
Turning to `CCc1c(C)c2c(C)[nH]nc2oc1=O`, the “hERG current change (%, negative = inhibition) at 1uM” value is listed as 10.5%.
`Cc1ccc(S(=O)(=O)N(CC(O)CN2CCOCC2)c2cccc([N+](=O)[O-])c2)cc1` (stereo not drawn): the “hERG current change (%, negative = inhibition) at 1uM” value came to 2.27%.
To `CCN1CCN(CCCN(Cc2ccco2)C(=S)Nc2ccc(Cl)cc2)CC1` belongs -18.6%; to `COCCCn1c(Cc2csc(Nc3cccc(Cl)c3)n2)nnc1SCC(=O)OC1CCCCC1`, -0.506%.
Consider `Cc1ccc(-c2cc3ccccc3nc2N2CCOCC2)cc1`, for which the “hERG current change (%, negative = inhibition) at 1uM” value came out at 9.78%.
For `CCOC(=O)C1(CCCc2ccccc2)CCN(C2CCCC2)CC1` the value was -66.1%.
For `S=C1NNC2(NN1)C1CC3CC(C1)CC2C3` the value was 12.4%.
